Measurements reported in PubChem BioAssay (NCATS).
Results filed as inconclusive are left out. The source made the active and inactive calls. Unless noted, the call rests on the fitted dose curve; in most records, active means well fitted curve in either direction with a large enough effect (not every such curve was filed as active); inconclusive means small, poorly fitted or top-dose-only effect, or another doubt; inactive means flat fitted curve, though single readings scatter.

Key:
[1] = molecular target: Lysosomal acid glucosylceramidase (Homo sapiens) (UniProt P04062); experiment: Glucocerebrosidase-p2 (AID 348; in the data active means potency below about 10 µM; further: potency means the concentration at half of the fitted maximal effect); conditions: purified GBA, blue fluorogenic substrate, 40 min
Procedure, shortened: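 Compounds titrated from 0.6 nM upwards against 0.2 nM enzyme in pH 5.9 citric acid/KH2PO4, taurocholate, tween-20; blue fluorogenic substrate 80 uM, 40 min room temperature, stopped and read Ex 365/Em 440 for AC50.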

[2] = AP1 Signaling Pathway (AID 357); conditions: ME-180 AP-1-bla reporter, EGF-induced, beta-lactamase ratio, 5 h; at 7.69 µM (top of the series) unless noted;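 further: ME-180 reporter cells stimulated with EGF at its EC50 level; on the % scale 0 is the no-effect control and ±100 the full control effect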
Procedure, shortened: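 In this screen, ME-180 cells in Opti-MEM with 0.5% dialyzed FBS received EC50 EGF and compound titrations for 5 h. AP-1 reporter beta-lactamase was detected via CCF4 ratio, giving AC50 for positive and negative modulators.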

[3] = Stat Signaling Pathway (AID 446); conditions: ME-180 SIE beta-lactamase reporter, IL-6 stimulated, 5 h; at 7.69 µM (top of the series) unless noted;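 further: ME-180 cervical cancer cells given 40 pM IL-6 alongside compound; SIE-controlled beta-lactamase reporter measured as 460/530 nm FRET emission ratio; on the % scale 0 is the no-effect control and ±100 the full control effect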
Procedure, shortened: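 Screening format detects activators and inhibitors alike: ME-180 SIE-bla cells stimulated at 40 pM IL-6 for 5 hrs with compound, then dual-emission beta-lactamase read at 405 nm excitation.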

[4] = molecular target: Glucocorticoid receptor (Homo sapiens) (UniProt P04150); experiment: GR-GFP Redistribution (AID 450;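 active means compounds whose dose series gives a full or clear partial fitted curve of increased nuclear translocation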; further: potency means the concentration at half of the fitted maximal effect); conditions: U2OS GR-GFP nuclear translocation, laser cytometry, 2 h
[5] = molecular target: Glucocorticoid receptor (Homo sapiens) (UniProt P04150); experiment: GR-EFC Redistribution (AID 451; calls by dose curve; further: potency means the concentration at half of the fitted maximal effect); conditions: CHO-K1 GR-EFC translocation, beta-gal luminescence, 2 h
Procedure, shortened: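 CHO-K1 cells expressing nuclear EA and GR-ED fragments of b-gal; compounds titrated up to 46 uM final, 2 h at 37 C. GR nuclear translocation read as complemented b-gal luminescence after 1 h RT detection.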

[6] = molecular target: Mitogen-activated protein kinase 10 (Mus musculus) (UniProt Q61831); experiment: JNK3 AlphaScreen Assay (AID 530); conditions: JNK3 lysate, c-Jun phosphorylation; series mostly up to 11.4 µM;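 further: kinase came from lysate of stimulated human HepG2 cells; signal reports phosphorylation of biotinylated GST-cJun 1-79 at Ser73 with 10 µM ATP; on the % scale 0 is the no-effect control and ±100 the full control effect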
Procedure, shortened: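 qHTS format: compounds tested as titrations against IL-1beta/TNF-alpha-activated HepG2 lysate JNK3 with biotin-GST-cJun substrate and 10 uM ATP at room temperature. Loss of anti-phospho-cJun AlphaScreen signal indicates inhibition.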

[7] = molecular target: 3',5'-cyclic-AMP phosphodiesterase 4B (Homo sapiens) (UniProt Q07343); experiment: qHTS Assay for Inhibitors of PDE-IV (AID 607; active means well fitted activation curve with a large enough effect in the main read-out, with a control signal flat, not every such curve was filed as active; further: % of control where 0% means no effect); conditions: HEK293 ACTOne CNG channel cells, membrane potential fluorescence; series mostly up to 22.9 µM
Procedure, shortened: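 The readout is membrane depolarisation from a cAMP-sensing CNG channel, detected with a potential dye at ex 535/em 590. Cells were HEK293-derived (endogenous PDE-IV) at 1000 cells/well, titrated up to 22.9 uM final.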

[8] = molecular target: Cytochrome P450 3A4 (Homo sapiens) (UniProt P08684); experiment: qHTS Assay for Inhibitors and Substrates of Cytochrome P450 3A4 (AID 884; active means well fitted curve in the direction sought with a large enough effect; an effect the other way counts as inactive or inconclusive; further: potency means the concentration at half of the fitted maximal effect; nearly all actives have a fitted effect of over 50% in size); conditions: recombinant CYP3A4, Luciferin-PPXE luminescence; series mostly up to 57.1 µM
Procedure, shortened: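 20 nM human CYP3A4 with 25 uM Luciferin-PPXE (at KM) in 200 mM KPO4, preincubated 10 min with compound; NADPH regeneration started a 60 min RT reaction. Luciferin detected by luminescence, normalized to 57 uM ketoconazole as full inhibition.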

[9] = molecular target: Cytochrome P450 3A4 (Homo sapiens) (UniProt P08684); experiment: qHTS Assay for Activators of Cytochrome P450 3A4 (AID 885; active means well fitted curve in the direction sought with a large enough effect; an effect the other way counts as inactive or inconclusive; further: nearly all actives have a fitted effect of over 65% in size); conditions: recombinant CYP3A4, Luciferin-PPXE luminescence, 60 min; series mostly up to 11.4 µM
Procedure, shortened: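 Steps: enzyme/substrate mix dispensed; compound added, 10 min RT; NADPH regeneration solution added, 60 min RT; luciferin detection buffer stops reaction; 20 min later luminescence measured.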

[10] = molecular target: Cytochrome P450 2C19 (Homo sapiens) (UniProt P33261); experiment: qHTS Assay for Inhibitors and Substrates of Cytochrome P450 2C19 (AID 899; active means well fitted curve in the direction sought with a large enough effect; an effect the other way counts as inactive or inconclusive; further: potency means the concentration at half of the fitted maximal effect; nearly all actives have a fitted effect of over 60% in size); conditions: recombinant CYP2C19, luciferin-H EGE luminescence; series mostly up to 11.4 µM
Procedure, shortened: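 Luminescent read-out of luciferin formed from Luciferin-H EGE (10uM, equal to KM). Enzyme 5nM in 50mM KPO4; compound added, 10 min at 37C, then NADPH regenerating system for 60 min at 37C. Full inhibition defined by 57uM ketoconazole.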

Chain of Cytochrome P450 3A4 (Homo sapiens) (P08684 whole entry, looked up): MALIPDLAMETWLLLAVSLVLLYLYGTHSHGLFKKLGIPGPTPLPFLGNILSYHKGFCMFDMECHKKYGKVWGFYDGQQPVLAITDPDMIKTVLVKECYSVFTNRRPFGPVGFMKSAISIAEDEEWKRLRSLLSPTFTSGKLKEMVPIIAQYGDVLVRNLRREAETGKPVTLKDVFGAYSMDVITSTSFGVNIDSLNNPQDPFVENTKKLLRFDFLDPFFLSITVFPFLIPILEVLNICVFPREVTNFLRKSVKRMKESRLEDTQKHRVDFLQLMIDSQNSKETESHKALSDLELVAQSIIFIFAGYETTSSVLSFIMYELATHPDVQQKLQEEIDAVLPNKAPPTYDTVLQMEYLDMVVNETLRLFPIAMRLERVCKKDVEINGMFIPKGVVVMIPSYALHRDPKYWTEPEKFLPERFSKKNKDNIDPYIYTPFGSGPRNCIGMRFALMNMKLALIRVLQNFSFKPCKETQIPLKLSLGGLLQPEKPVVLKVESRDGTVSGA
Chain of Glucocorticoid receptor (Homo sapiens) (P04150 whole entry, looked up, the tested form may be a part): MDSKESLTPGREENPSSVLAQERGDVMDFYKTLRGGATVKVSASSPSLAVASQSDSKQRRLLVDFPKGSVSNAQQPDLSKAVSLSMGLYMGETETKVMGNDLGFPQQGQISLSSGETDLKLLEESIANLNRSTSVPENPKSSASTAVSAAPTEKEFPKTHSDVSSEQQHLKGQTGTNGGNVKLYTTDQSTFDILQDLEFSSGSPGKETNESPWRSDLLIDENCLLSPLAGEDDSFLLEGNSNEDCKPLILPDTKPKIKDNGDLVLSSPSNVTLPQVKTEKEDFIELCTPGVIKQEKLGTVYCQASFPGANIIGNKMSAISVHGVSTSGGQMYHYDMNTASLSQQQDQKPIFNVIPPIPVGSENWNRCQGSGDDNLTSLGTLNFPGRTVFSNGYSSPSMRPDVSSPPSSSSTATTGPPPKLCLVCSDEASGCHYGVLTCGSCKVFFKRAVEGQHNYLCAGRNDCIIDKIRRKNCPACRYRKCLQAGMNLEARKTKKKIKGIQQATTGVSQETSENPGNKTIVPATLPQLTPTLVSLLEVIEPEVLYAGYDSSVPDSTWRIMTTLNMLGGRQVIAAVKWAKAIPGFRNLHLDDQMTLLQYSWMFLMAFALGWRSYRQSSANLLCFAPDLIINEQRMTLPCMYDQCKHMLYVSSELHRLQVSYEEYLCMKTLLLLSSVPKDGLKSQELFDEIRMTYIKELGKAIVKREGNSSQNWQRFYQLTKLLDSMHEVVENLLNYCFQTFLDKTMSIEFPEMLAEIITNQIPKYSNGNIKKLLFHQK
Chain of 3',5'-cyclic-AMP phosphodiesterase 4B (Homo sapiens) (Q07343 whole entry, looked up): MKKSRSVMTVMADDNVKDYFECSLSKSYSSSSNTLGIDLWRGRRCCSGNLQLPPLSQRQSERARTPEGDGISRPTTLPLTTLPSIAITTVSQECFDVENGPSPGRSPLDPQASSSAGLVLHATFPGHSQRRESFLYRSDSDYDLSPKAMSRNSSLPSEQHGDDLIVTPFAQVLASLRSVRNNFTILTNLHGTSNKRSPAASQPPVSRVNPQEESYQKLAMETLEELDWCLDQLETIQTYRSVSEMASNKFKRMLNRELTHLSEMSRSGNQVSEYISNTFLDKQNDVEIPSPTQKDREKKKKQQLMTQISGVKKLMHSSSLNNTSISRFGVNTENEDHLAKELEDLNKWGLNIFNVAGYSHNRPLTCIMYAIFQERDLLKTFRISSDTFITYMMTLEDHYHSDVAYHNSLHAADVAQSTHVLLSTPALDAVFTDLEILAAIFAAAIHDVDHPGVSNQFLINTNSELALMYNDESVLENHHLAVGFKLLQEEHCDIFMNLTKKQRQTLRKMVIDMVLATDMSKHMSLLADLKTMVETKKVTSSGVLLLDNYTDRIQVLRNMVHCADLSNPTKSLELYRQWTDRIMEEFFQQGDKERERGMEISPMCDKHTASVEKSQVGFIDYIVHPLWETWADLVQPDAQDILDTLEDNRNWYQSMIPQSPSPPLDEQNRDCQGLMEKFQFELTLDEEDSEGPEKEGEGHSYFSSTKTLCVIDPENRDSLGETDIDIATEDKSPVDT
Chain of Lysosomal acid glucosylceramidase (Homo sapiens) (P04062 whole entry, looked up): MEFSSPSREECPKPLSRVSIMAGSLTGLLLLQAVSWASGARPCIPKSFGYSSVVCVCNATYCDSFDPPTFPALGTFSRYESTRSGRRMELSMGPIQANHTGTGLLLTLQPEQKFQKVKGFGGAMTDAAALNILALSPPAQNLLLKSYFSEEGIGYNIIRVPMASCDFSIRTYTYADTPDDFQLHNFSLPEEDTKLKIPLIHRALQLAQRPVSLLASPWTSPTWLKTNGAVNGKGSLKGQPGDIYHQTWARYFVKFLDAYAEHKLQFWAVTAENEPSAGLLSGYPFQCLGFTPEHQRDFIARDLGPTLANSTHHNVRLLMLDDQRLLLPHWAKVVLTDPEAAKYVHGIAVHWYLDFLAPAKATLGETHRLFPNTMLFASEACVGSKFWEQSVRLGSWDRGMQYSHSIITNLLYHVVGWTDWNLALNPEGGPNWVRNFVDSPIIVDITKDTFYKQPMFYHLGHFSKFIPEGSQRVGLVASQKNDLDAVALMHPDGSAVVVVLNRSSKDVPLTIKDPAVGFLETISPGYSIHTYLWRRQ
Chain of Cytochrome P450 2C19 (Homo sapiens) (P33261 whole entry, looked up): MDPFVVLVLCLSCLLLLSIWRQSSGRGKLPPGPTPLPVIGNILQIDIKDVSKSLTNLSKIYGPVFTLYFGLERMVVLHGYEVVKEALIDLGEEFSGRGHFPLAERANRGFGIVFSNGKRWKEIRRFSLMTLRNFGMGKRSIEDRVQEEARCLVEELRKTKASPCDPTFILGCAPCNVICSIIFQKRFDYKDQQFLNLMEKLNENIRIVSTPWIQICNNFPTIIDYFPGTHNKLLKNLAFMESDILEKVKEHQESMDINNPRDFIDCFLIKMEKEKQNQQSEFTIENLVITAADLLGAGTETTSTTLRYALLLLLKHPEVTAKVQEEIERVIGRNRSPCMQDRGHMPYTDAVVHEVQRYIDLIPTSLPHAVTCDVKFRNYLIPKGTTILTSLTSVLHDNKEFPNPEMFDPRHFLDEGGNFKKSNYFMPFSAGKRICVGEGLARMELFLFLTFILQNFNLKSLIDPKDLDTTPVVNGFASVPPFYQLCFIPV

COc1ccc(C(=O)N/N=C2/C(=O)c3c(C)cc(C)cc3CC2(C)C)cc1
inactive: Potency [1] > 11.4 µM | activity change, negative = inhibition [2] -13.7% | activity, negative = inhibition [3] 6.46% | Potency [4] > 46 µM | Potency [5] > 9.22 µM | Potency [6] | Potency [7] | Potency [9]
active: Potency [8] 3.16 µM | Potency [10] 3.98 µM

O=c1cnc2cnc(N3CCNCC3)nc2n1CCc1ccccc1
inactive: Potency [1] > 11.4 µM | activity change, negative = inhibition [2] -5.27% | activity, negative = inhibition [3] -12.8% | Potency [4] > 9.22 µM | Potency [5] > 46 µM | Potency [6] | Potency [7] | Potency [9]
